Consider eleven compounds from ChEMBL document CHEMBL3988442, “University of Dundee, Small-Polar-MMV Screening Library” (2021).

For some of these results: Measured potencies and affinities stand elsewhere.

Common to all, as to design: scale not given: direction of the effect not stated beside the values
Assay [1] has as its target Protein translocase subunit SecA (Escherichia coli (strain K12)) (UniProt P10408). Description: Assay to Identify E. coli SecA ATPase Inhibitors. It is filed as functional. As to conditions: 30 µM.
Assay [2] deals with T1, Ubiquitin-activating enzyme e1, putative (Leishmania donovani (strain BPK282A1)) (UniProt E9BSI1).
T1 sequence (whole entry): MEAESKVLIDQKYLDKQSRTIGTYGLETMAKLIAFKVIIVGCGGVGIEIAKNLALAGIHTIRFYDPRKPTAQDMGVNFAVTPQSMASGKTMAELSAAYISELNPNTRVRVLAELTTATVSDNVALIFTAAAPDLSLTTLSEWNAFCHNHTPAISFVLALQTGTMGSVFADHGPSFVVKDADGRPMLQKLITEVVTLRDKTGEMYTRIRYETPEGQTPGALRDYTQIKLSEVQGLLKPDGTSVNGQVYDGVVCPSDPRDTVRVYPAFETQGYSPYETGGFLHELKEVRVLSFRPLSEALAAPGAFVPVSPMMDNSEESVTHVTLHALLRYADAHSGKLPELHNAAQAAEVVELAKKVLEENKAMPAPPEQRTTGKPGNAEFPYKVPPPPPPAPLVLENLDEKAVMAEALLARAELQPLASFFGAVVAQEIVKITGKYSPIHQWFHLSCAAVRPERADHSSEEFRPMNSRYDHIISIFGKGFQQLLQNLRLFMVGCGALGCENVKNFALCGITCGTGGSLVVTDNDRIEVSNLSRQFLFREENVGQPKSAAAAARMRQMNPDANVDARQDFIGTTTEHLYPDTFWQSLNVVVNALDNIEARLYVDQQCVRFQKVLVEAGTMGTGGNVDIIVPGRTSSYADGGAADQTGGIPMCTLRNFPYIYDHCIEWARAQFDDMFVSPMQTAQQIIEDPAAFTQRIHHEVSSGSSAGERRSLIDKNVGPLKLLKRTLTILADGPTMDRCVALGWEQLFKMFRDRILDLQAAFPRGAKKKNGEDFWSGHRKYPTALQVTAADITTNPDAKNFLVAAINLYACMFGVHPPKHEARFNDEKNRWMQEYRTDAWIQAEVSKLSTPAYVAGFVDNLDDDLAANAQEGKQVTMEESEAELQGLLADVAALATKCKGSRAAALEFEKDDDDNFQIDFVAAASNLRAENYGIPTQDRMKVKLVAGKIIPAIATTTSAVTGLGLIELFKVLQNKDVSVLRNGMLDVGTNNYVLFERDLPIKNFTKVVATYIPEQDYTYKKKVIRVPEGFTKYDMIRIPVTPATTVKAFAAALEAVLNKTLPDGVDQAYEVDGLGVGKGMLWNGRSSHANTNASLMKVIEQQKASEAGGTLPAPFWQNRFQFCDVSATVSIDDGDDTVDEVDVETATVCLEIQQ
Description: Leishmania donovani Ubiquitin Activating Enzyme (LdE1). It counts as functional. As to conditions: 30 µM.

Assay [3] addresses AMP-activated protein kinase, AMPK (Homo sapiens) (UniProt P54646+O43741+P54619+Q9UGJ0+Q9Y478+Q13131+Q9UGI9). Description: AMP-dependent Kinase enzyme assay. An in vitro enzyme assay that detects ADP turnover that is directly proportional to AMPK activity. This uses naive AMPK that is activated during the assay with MK-8722. It is filed as functional. The settings on record: 30 µM.

Assay [4] has as its target Sialic acid-binding Ig-like lectin 9 (Homo sapiens) (UniProt Q9Y336). Put plainly: Hs-Siglec9 ALPHAscreen SOP 20170721. The settings on record: 10 µM. For orientation: Alpha assays give light when donor and acceptor beads are brought close together.
The subject of a further assay is Trypanosoma cruzi. Put plainly: Trypanosoma cruzi phosphomannomutase and mannose-1-phosphate guanylyltransferase assay. It counts as functional. The settings on record: 10 µM.
For assay [5], the target named is T2, Arginase-2, mitochondrial (Homo sapiens) (UniProt P78540).
T2 sequence (whole entry): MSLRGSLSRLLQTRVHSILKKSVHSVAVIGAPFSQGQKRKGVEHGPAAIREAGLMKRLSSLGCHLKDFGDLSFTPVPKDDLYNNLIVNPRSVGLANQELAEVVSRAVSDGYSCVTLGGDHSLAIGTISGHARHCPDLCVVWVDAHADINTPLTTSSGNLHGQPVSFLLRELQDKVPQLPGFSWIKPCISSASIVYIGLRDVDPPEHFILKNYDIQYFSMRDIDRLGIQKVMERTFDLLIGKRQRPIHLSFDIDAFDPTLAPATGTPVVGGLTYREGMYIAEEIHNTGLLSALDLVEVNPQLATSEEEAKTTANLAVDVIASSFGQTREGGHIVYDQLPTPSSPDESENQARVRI
Put plainly: in vitro enzyme assay to detect the production of urea directly proportional to the activity of Arginase II. Note: in the data most compounds retested in dose-response had high values. It is filed as functional. As to conditions: 33.3 µM.

Assay [6] has as its target T3, Proteasome subunit beta (Trypanosoma cruzi) (UniProt O96673).
T3 sequence (whole entry): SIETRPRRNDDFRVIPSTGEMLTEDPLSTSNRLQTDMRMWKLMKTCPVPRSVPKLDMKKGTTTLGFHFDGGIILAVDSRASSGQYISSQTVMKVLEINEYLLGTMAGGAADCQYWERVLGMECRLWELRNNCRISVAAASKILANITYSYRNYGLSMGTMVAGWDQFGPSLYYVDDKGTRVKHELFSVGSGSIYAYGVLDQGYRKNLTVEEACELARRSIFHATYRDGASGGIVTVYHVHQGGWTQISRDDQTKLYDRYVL
Description: Trypanosoma cruzi proteasome chymotrypsin-like activity (TcProtChymo) assay. Note: in the data most compounds retested in dose-response had high values. It is filed as functional. As to conditions: 9.37 µM.

The species entered for another assay is Homo sapiens. Put plainly: To identify inhibition of the IFN signalling (Jak-Stat) pathway via expression of an eGFP reporter gene under the control of an IFN-stimulated response element (ISRE) containing MxA promoter. As to conditions: 30 µM. It is filed as functional. (In general: A reporter such as luciferase makes a cellular process visible.)
Assay [7] addresses T4, Tyrosyl-tRNA synthetase, putative (Trypanosoma cruzi (strain CL Brener)) (UniProt Q4DSP6).
T4 sequence (whole entry): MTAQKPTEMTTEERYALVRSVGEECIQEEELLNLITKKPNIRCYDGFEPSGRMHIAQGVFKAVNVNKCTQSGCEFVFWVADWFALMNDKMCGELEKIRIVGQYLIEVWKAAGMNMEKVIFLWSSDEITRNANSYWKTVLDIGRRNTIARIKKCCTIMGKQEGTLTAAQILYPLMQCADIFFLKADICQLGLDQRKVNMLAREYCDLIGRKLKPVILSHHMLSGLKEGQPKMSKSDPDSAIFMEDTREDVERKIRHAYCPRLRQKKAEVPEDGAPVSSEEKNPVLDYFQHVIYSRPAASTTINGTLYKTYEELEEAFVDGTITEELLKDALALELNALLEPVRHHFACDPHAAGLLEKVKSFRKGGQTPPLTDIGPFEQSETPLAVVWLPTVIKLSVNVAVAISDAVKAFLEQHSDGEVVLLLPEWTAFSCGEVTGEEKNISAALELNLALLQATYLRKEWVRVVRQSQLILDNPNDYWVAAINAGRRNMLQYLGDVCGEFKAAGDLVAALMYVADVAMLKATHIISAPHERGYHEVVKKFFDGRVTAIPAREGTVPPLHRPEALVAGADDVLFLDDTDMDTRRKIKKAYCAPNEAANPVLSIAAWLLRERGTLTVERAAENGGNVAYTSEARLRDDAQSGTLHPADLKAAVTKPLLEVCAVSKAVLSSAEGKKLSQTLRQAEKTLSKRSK
Put plainly: Trypanosoma cruzi tyrosyl tRNA synthetase (TcYRS) _High Tyrosine SOP. Note: in the data most compounds retested in dose-response had high values. It is filed as functional. As to conditions: 30 µM.

In assay [8] the target is T4, Tyrosyl-tRNA synthetase, putative (Trypanosoma cruzi (strain CL Brener)). Description: Trypanosoma cruzi tyrosyl tRNA synthetase (TcYRS) SOP. It is filed as functional. The settings on record: 30 µM.
In assay [9] the target is Chromo domain-containing protein 1 (Saccharomyces cerevisiae (strain ATCC 204508 / S288c) (Baker's yeast)) (UniProt P32657). Put plainly: ScCHD-1 Enzyme Inhibition Assay. Note: in the data most compounds retested in dose-response had high values. As to conditions: 30 µM. It is filed as functional.
Sequence of Chromo domain-containing protein 1 (Saccharomyces cerevisiae (strain ATCC 204508 / S288c) (Baker's yeast)) (P32657 whole entry, the tested form may be a part): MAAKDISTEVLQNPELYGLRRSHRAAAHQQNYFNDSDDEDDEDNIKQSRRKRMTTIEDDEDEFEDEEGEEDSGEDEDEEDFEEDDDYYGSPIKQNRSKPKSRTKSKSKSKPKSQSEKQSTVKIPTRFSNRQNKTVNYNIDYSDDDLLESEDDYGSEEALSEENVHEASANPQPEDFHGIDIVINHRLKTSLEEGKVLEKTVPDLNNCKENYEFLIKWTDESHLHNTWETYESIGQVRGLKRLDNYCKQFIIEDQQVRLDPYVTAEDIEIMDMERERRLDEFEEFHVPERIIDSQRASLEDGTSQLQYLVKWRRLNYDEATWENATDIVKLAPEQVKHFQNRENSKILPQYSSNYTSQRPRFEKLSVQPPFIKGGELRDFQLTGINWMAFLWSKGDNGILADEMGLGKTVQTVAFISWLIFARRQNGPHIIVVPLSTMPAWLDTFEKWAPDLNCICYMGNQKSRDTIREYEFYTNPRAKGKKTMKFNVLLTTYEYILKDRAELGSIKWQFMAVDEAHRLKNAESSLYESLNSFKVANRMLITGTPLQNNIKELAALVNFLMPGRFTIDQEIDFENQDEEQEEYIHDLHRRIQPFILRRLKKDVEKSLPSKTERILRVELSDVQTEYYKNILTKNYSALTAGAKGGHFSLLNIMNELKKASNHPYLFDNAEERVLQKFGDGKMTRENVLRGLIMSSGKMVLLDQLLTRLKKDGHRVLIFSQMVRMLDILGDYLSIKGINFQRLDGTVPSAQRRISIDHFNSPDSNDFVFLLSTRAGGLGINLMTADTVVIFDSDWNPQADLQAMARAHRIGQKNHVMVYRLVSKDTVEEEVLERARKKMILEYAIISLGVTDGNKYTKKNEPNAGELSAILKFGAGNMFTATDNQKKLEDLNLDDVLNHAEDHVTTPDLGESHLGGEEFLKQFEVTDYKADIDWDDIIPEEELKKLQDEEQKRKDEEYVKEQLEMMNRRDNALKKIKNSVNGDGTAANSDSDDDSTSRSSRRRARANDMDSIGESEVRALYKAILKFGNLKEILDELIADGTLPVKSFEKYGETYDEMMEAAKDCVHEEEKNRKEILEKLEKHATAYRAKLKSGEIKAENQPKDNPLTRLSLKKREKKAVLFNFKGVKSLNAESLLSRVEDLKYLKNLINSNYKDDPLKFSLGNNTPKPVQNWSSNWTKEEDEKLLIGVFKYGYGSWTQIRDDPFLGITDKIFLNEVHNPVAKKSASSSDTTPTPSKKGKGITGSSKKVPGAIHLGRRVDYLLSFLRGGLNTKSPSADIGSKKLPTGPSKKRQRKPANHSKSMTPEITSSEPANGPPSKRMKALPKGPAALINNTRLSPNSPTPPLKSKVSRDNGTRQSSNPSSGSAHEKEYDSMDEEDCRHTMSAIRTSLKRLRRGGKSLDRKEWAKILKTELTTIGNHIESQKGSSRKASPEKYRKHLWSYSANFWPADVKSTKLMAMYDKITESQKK

Sequence of Sialic acid-binding Ig-like lectin 9 (Homo sapiens) (Q9Y336 whole entry): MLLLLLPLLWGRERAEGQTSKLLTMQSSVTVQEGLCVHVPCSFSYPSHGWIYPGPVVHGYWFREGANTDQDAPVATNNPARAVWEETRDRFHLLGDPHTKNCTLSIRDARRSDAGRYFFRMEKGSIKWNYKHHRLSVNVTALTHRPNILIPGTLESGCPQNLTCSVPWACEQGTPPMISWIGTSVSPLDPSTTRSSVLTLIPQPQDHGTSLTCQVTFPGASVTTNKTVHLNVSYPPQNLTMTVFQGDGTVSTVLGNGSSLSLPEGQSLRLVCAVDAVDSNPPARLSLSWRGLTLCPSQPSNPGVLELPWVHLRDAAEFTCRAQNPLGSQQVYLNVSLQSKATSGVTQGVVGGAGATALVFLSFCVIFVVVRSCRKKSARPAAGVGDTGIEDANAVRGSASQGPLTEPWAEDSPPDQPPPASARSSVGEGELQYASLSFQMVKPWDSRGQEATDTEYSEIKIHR
Sequence of Protein translocase subunit SecA (Escherichia coli (strain K12)) (P10408 whole entry): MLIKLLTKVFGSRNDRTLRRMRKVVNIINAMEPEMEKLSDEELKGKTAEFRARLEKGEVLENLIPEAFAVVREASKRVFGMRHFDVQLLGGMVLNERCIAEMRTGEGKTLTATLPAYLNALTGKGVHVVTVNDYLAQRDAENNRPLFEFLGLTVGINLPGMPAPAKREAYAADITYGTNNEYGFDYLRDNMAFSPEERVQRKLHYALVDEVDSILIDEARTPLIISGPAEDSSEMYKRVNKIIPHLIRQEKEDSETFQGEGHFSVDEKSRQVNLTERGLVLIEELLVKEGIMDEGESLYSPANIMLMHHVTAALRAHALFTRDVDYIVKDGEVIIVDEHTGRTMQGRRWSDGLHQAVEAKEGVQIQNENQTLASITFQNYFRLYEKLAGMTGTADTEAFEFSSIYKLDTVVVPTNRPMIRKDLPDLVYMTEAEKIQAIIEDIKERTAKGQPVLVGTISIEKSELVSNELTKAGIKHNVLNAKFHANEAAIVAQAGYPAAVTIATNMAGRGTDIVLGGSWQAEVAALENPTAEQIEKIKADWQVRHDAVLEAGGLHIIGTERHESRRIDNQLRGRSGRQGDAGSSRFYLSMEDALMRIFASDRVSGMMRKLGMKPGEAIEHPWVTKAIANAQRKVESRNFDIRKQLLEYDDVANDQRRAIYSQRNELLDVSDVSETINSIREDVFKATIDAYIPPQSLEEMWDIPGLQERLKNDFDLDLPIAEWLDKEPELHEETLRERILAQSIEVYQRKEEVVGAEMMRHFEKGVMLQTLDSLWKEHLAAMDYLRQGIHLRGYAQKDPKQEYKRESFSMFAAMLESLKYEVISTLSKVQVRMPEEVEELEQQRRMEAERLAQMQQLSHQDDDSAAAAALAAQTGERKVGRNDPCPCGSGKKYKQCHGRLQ

Consider `O=C(c1cncc(N2CCC(O)(CO)CC2)n1)N1CCCC1`, for which the Percent Effect was -4.63% in assay [1]; 5.33% in [2]; -3.65% in [3]; 8.86% in assay [4]; 6.72% with Trypanosoma cruzi; 0% in assay [5]. Also, the Percent Effect in assay [6] was 16.9%; in the assay filed under Homo sapiens it was -11.2%; in assay [7], 9.29%; in assay [8] it was 18.5%; in [9] it was -7.99%.

As to `CC(=O)Nc1nc(CN2CCn3c(nnc3C3CC3)C2)cs1`, the Percent Effect is -1.36% in [1]; 5.41% in [2]; 0.348% in assay [3]; 6.61% in [4]; 5.11% in the assay on Trypanosoma cruzi; -9.06% in assay [5]. For the same compound, the Percent Effect in assay [6] was -3.59%; in the assay listed under Homo sapiens, 2.7%; in assay [7], 0.99%; in assay [8], 11%; in assay [9], -3.08%.

For the compound `Cc1oc(C)c(C(=O)NCc2ccccn2)c1C`, the Percent Effect in assay [1] was -0.692%; in assay [2], 10.5%; in [3], -8.31%; in [4] it was 2.54%; in the assay on Trypanosoma cruzi, -12.8%; in assay [5], 7.28%. Also, the Percent Effect in assay [6] is 15.7%; in the assay filed under Homo sapiens, 14%; in assay [7], 1.47%; in [8], 7.32%; in assay [9], -5.27%.

As to `CCn1nc2c(cc1=O)CN(Cc1nc(N)c3ccccc3n1)CC2`, the Percent Effect was -5.07% in assay [1]; 5.48% in [2]; -62.9% in assay [3]; 1.04% in [4]; 3.92% in the assay on Trypanosoma cruzi; 3.64% in assay [5]. The Percent Effect in [6] was 14.6%; in the assay filed under Homo sapiens it was -3.85%; in [7], 2.15%; in [8], 12.5%; in [9], -7.75%.

On to `COc1ccc(C(=O)N2CCC(Nc3cccnn3)CC2)c(OC)c1`, for which the Percent Effect in assay [1] is 1.87%; in assay [2], -3.8%; in assay [3], 3.46%; in assay [4], 2.44%; with Trypanosoma cruzi, -4.41%; in [5], 5.38%. In addition, the Percent Effect in [6] is 0.858%; in the assay listed under Homo sapiens it was 0.418%; in assay [7], -1.04%; in [8], 2.53%; in [9], -16%.

Regarding `CSCc1cccc(C(=O)N2CCN(CC(C)O)CC2)c1` (stereo unspecified), the Percent Effect was -1.86% in [1]; -2.6% in assay [2]; -1.05% in assay [3]; 3.73% in assay [4]; -7.68% in the assay on Trypanosoma cruzi; 2.13% in [5]. Further, the Percent Effect in [6] is 11.8%; in the assay listed under Homo sapiens, 17.2%; in assay [7] it was 1.94%; in assay [8], -2.44%; in assay [9] it was -1.72%.

Consider `CNc1cncc(C2CCCN(S(C)(=O)=O)C2)n1` (stereo unspecified), for which the Percent Effect in assay [1] was -1.57%; in [2], -1.35%; in assay [3] it was 13.3%; in assay [4], 2.54%; with Trypanosoma cruzi, -6.92%; in assay [5], 3.48%. Also, the Percent Effect in [6] is 17%; in the assay listed under Homo sapiens, 23.6%; in assay [7], 1.07%; in assay [8] it was 6.49%; in [9] it was -15.8%.

Take `Cc1ccc(C2CSCCN2C(=O)C2=CCCC2)o1` (stereo unspecified): the Percent Effect in [1] was -5.63%; in assay [2], 8.11%; in assay [3] it was -2.27%; in assay [4], 26.9%; in the assay on Trypanosoma cruzi, 0.684%; in assay [5] it was 1.24%. The Percent Effect in assay [6] was 2.83%; in the assay listed under Homo sapiens, -24%; in assay [7], 1.07%; in assay [8] it was 6.17%; in assay [9] it was -2.84%.

`O=C(c1cnc(C2CC2)s1)N1CCCCC1Cn1cccn1` (stereo unspecified): the Percent Effect was -2.96% in assay [1]; 1.27% in [2]; 4.54% in [3]; -0.611% in [4]; -1.13% in the assay on Trypanosoma cruzi; -3.23% in assay [5]. In addition, the Percent Effect is 12.9% in assay [6]; -2.91% in the assay listed under Homo sapiens; 2.08% in [7]; 7.59% in assay [8]; -0.92% in assay [9].

Consider `O=C(Cc1ccc(F)cc1)N1CCCCC1c1ccn2ccnc2n1` (stereo unspecified), for which the Percent Effect in [1] is -2.25%; in assay [2] it was -1.35%; in assay [3], 14.8%; in [4] it was 2.79%; with Trypanosoma cruzi, -2.96%; in [5], -1.16%. Moreover, the Percent Effect in assay [6] is 9.83%; in the assay listed under Homo sapiens, 10.1%; in assay [7], 0%; in assay [8], -1.3%; in assay [9], -17.6%.

Regarding `Cc1cc(C[C@@H]2CCC[C@H]2NCc2ccccc2C(F)(F)F)on1`, the Percent Effect in assay [1] was -4.94%; in assay [2] it was 1.35%; in assay [3], 8.14%; in assay [4], -0.325%; with Trypanosoma cruzi, 0%; in assay [5] it was 2.55%. Further, the Percent Effect in assay [6] was 6.4%; in the assay listed under Homo sapiens, 13.5%; in [7], 2.15%; in [8], 9.09%; in [9], -10.5%.
